According to PubChem BioAssay AID1159580 (chemical genetic matrix, 2015):
Among all 5,500 compounds or so, about 2,000 (36%) were called active. Inconclusive results (about 18%) are left out. Some of the results follow. Values without a mark were called inactive. Cut-off read from the data, not from the text of the source: active = normalized growth mostly below about 0.91 (no sharp cut-off); inconclusive = no clear call, values can overlap the other calls; inactive = mostly above about 0.92.

Test: chemical genetic growth profiling, strain panel (AID 1159580);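 note: tested at 20 µM; growth read once vehicle control cultures reached saturation at 30 °C; 1 = growth at the plate median or of vehicle wells; lower values mean less growth of the strain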
Details: growth OD

For `CO[C@H]1CC(O[C@@H]2/C(C)=C/C[C@@H]3C[C@@H](C[C@]4(CC[C@H](C)[C@@H](C5CCCCC5)O4)O3)OC(=O)[C@@H]3C=C(C)/C(=N\O)[C@H]4OC/C(=C\C=C\[C@@H]2C)[C@]43O)O[C@@H](C)C1O` (stereo not given in full), the normalized growth (S. cerevisiae deletion strains, locus YJR066W, strain TOR1, hits give low values) was 0.659 (active), the normalized growth (S. cerevisiae deletion strains, locus YKL009W, strain mrt4, hits give low values) was 0.975 and the normalized growth (S. cerevisiae deletion strains, locus YKL068W, hits give low values) was 1. It also gave a normalized growth (S. cerevisiae deletion strains, locus YKL085W, strain MDH1 (second series), hits give low values) of 0.997, a normalized growth (S. cerevisiae deletion strains, locus YKL085W, strain MDH1, hits give low values) of 0.997 and a normalized growth (S. cerevisiae deletion strains, locus YKL160W, strain elf1, hits give low values) of 0.993. The normalized growth (S. cerevisiae deletion strains, locus YKL190W, strain CNB1, hits give low values) was 0.982, the normalized growth (S. cerevisiae deletion strains, locus YKR001C, strain vps1, hits give low values) was 0.745 (active) and the normalized growth (S. cerevisiae deletion strains, locus YKR026C, strain gcn3, hits give low values) was 1.02. For the same compound, the normalized growth (S. cerevisiae deletion strains, locus YKR091W, strain srl3, hits give low values) was 1.01, the normalized growth (S. cerevisiae deletion strains, locus YLL001W, strain dnm1, hits give low values) was 0.974 and the normalized growth (S. cerevisiae deletion strains, locus YLL026W, hits give low values) was 1.01. For the same compound, the normalized growth (S. cerevisiae deletion strains, locus YLL041C, strain sdh2, hits give low values) was 1.01, the normalized growth (S. cerevisiae deletion strains, locus YLR027C, strain aat2, hits give low values) was 1.01 and the normalized growth (S. cerevisiae deletion strains, locus YLR039C, strain RIC1, hits give low values) was 0.492 (active). The normalized growth (S. cerevisiae deletion strains, locus YLR058C, strain SHM2, hits give low values) was 0.987, the normalized growth (S. cerevisiae deletion strains, locus YLR102C, strain apc9, hits give low values) was 0.997 and the normalized growth (S. cerevisiae deletion strains, locus YLR113W, strain HOG1, hits give low values) was 0.284 (active). For the same compound, the normalized growth (S. cerevisiae deletion strains, locus YLR221C, strain rsa3, hits give low values) was 1.01, the normalized growth (S. cerevisiae deletion strains, locus YLR258W, strain gsy2, hits give low values) was 1 and the normalized growth (S. cerevisiae deletion strains, locus YLR262C, strain YPT6 (second series), hits give low values) was 0.312 (active). The normalized growth (S. cerevisiae deletion strains, locus YLR262C, strain YPT6, hits give low values) was 0.415 (active), the normalized growth (S. cerevisiae deletion strains, locus YLR268W, strain sec22, hits give low values) was 0.928 and the normalized growth (S. cerevisiae deletion strains, locus YLR320W, strain mms22, hits give low values) was 0.96. The normalized growth (S. cerevisiae deletion strains, locus YLR330W, strain CHS5, hits give low values) was 0.978, the normalized growth (S. cerevisiae deletion strains, locus YLR342W, strain FKS1 (second series), hits give low values) was 0.526 (active) and the normalized growth (S. cerevisiae deletion strains, locus YLR342W, strain FKS1, hits give low values) was 0.985. It also gave a normalized growth (S. cerevisiae deletion strains, locus YLR357W, strain rsc2, hits give low values) of 0.854, a normalized growth (S. cerevisiae deletion strains, locus YLR370C, strain arc18, hits give low values) of 0.993 and a normalized growth (S. cerevisiae deletion strains, locus YLR371W, strain rom2, hits give low values) of 0.995. It also gave a normalized growth (S. cerevisiae deletion strains, locus YLR384C, strain iki3, hits give low values) of 1.01, a normalized growth (S. cerevisiae deletion strains, locus YLR418C, strain cdc73, hits give low values) of 0.936 and a normalized growth (S. cerevisiae deletion strains, locus YML016C, strain PPZ1, hits give low values) of 0.995. For the same compound, the normalized growth (S. cerevisiae deletion strains, locus YML032C, strain rad52, hits give low values) was 0.987, the normalized growth (S. cerevisiae deletion strains, locus YML120C, strain ndi1, hits give low values) was 0.995 and the normalized growth (S. cerevisiae deletion strains, locus YML124C, strain tub3, hits give low values) was 1. For the same compound, the normalized growth (S. cerevisiae deletion strains, locus YMR058W, strain fet3, hits give low values) was 1.02, the normalized growth (S. cerevisiae deletion strains, locus YMR078C, strain ctf18, hits give low values) was 0.986 and the normalized growth (S. cerevisiae deletion strains, locus YMR125W, strain sto1, hits give low values) was 1.03. For the same compound, the normalized growth (S. cerevisiae deletion strains, locus YMR129W, hits give low values) was 1.02, the normalized growth (S. cerevisiae deletion strains, locus YMR205C, strain PFK2, hits give low values) was 0.997 and the normalized growth (S. cerevisiae deletion strains, locus YMR223W, strain ubp8, hits give low values) was 0.993. The normalized growth (S. cerevisiae deletion strains, locus YMR231W, strain pep5, hits give low values) was 0.998, the normalized growth (S. cerevisiae deletion strains, locus YMR263W, strain SAP30, hits give low values) was 0.977 and the normalized growth (S. cerevisiae deletion strains, locus YMR307W, strain GAS1, hits give low values) was 0.911. The normalized growth (S. cerevisiae deletion strains, locus YNL067W, strain RPL9B, hits give low values) was 0.988, the normalized growth (S. cerevisiae deletion strains, locus YNL071W, strain lat1, hits give low values) was 1.02 and the normalized growth (S. cerevisiae deletion strains, locus YNL183C, strain NPR1, hits give low values) was 0.512 (active). For the same compound, the normalized growth (S. cerevisiae deletion strains, locus YNL209W, strain ssb2, hits give low values) was 0.977, the normalized growth (S. cerevisiae deletion strains, locus YNL233W, strain BNI4, hits give low values) was 0.971 and the normalized growth (S. cerevisiae deletion strains, locus YNL248C, strain rpa49, hits give low values) was 1.03. It also gave a normalized growth (S. cerevisiae deletion strains, locus YNL250W, strain rad50, hits give low values) of 0.967, a normalized growth (S. cerevisiae deletion strains, locus YNL271C, strain bni1, hits give low values) of 0.922 and a normalized growth (S. cerevisiae deletion strains, locus YNL298W, strain CLA4, hits give low values) of 0.933. The normalized growth (S. cerevisiae deletion strains, locus YNL307C, strain MCK1, hits give low values) was 0.957, the normalized growth (S. cerevisiae deletion strains, locus YNL322C, strain KRE1 (second series), hits give low values) was 1.02 and the normalized growth (S. cerevisiae deletion strains, locus YNL322C, strain KRE1, hits give low values) was 0.99. For the same compound, the normalized growth (S. cerevisiae deletion strains, locus YNR049C, strain mso1, hits give low values) was 0.984, the normalized growth (S. cerevisiae deletion strains, locus YNR052C, strain pop2, hits give low values) was 0.99 and the normalized growth (S. cerevisiae deletion strains, locus YOL006C, strain TOP1, hits give low values) was 0.901. It also gave a normalized growth (S. cerevisiae deletion strains, locus YOL012C, strain htz1) of 0.49, a normalized growth (S. cerevisiae deletion strains, locus YOL147C, strain pex11, hits give low values) of 1.01 and a normalized growth (S. cerevisiae deletion strains, locus YOR001W, strain rrp6, hits give low values) of 0.986. It also gave a normalized growth (S. cerevisiae deletion strains, locus YOR061W, strain CKA2, hits give low values) of 0.98, a normalized growth (S. cerevisiae deletion strains, locus YOR069W, strain VPS5, hits give low values) of 0.99 and a normalized growth (S. cerevisiae deletion strains, locus YOR070C, strain gyp1, hits give low values) of 0.994. It also gave a normalized growth (S. cerevisiae deletion strains, locus YOR080W, strain dia2, hits give low values) of 1.02, a normalized growth (S. cerevisiae deletion strains, locus YOR083W, strain WHI5, hits give low values) of 1 and a normalized growth (S. cerevisiae deletion strains, locus YOR106W, strain vam3, hits give low values) of 1.05. It also gave a normalized growth (S. cerevisiae deletion strains, locus YOR136W, strain idh2, hits give low values) of 0.974, a normalized growth (S. cerevisiae deletion strains, locus YOR144C, strain elg1, hits give low values) of 0.999 and a normalized growth (S. cerevisiae deletion strains, locus YOR184W, strain ser1, hits give low values) of 0.991. For the same compound, the normalized growth (S. cerevisiae deletion strains, locus YOR231W, strain MKK1, hits give low values) was 0.962, the normalized growth (S. cerevisiae deletion strains, locus YOR265W, strain rbl2, hits give low values) was 0.995 and the normalized growth (S. cerevisiae deletion strains, locus YOR270C, strain vph1, hits give low values) was 0.991. For the same compound, the normalized growth (S. cerevisiae deletion strains, locus YOR290C, strain snf2, hits give low values) was 1.04, the normalized growth (S. cerevisiae deletion strains, locus YOR316C, strain cot1, hits give low values) was 0.99 and the normalized growth (S. cerevisiae deletion strains, locus YPL051W, strain arl3, hits give low values) was 0.8 (active). The normalized growth (S. cerevisiae deletion strains, locus YPL055C, strain LGE1, hits give low values) was 1, the normalized growth (S. cerevisiae deletion strains, locus YPL078C, strain atp4, hits give low values) was 1.03 and the normalized growth (S. cerevisiae deletion strains, locus YPL106C, strain sse1, hits give low values) was 0.62 (active). The normalized growth (S. cerevisiae deletion strains, locus YPL240C, strain hsp82, hits give low values) was 1.01, the normalized growth (S. cerevisiae deletion strains, locus YPL241C, strain CIN2, hits give low values) was 0.979 and the normalized growth (S. cerevisiae deletion strains, locus YPL256C, strain CLN2, hits give low values) was 0.629 (active). The normalized growth (S. cerevisiae deletion strains, locus YPR119W, strain clb2, hits give low values) was 0.995, the normalized growth (S. cerevisiae deletion strains, locus YPR141C, strain kar3, hits give low values) was 0.992 and the normalized growth (S. cerevisiae deletion strains, locus YPR163C, strain tif3, hits give low values) was 0.972. It also gave a normalized growth (S. cerevisiae deletion strains, locus YPR167C, strain met16, hits give low values) of 0.985, a normalized growth (S. cerevisiae deletion strains, strain wtn01, hits give low values) of 0.996 and a normalized growth (S. cerevisiae strains, strain wild type, hits give low values) of 0.985.
